In PubChem BioAssay (EPA / NIEHS):
Active and inactive are the calls of the source. Rule for the calls: active = hit-call score of the fitted dose curve at least 0.9, where 1 is the maximum; inactive = score below 0.9.

Columns and labels:
Conditions in all cases: mRNA level, 48 h; actives raise or lower the signal
[1] = read-out: succinate dehydrogenase complex iron sulfur subunit B (SDHB), SDHB (gene 6390); experiment: LTEA_HepaRG_SDHB: Life Technologies and Expression Analysis (LTEA) Assay for succinate dehydrogenase complex iron sulfur subunit B (SDHB) using HepaRG (AID 2283528)
In short: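 HepaRG, 48 h exposure, 8-pt half-log series from 100 uM in 0.5% DMSO, duplicates. Readout: SDHB mRNA by Fluidigm qRT-PCR vs housekeeping genes; bidirectional fit relative to DMSO.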

[2] = read-out: Signal transducer and activator of transcription 3 (Homo sapiens) (UniProt P40763); experiment: LTEA_HepaRG_STAT3: Life Technologies and Expression Analysis (LTEA) Assay for Signal transducer and activator of transcription (STAT3) using HepaRG (AID 2283529)
In short: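 Differentiated human HepaRG cells in serum-free induction medium were exposed in duplicate for 48 h to eight half-log concentrations up to 100 uM in 0.5% DMSO. STAT3 mRNA was quantified by TaqMan qRT-PCR, normalized to ACTB, GAPDH and POLR2A, and fitted bidirectionally against DMSO.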

[3] = read-out: sulfotransferase 2A1 (SULT2A1), SULT2A1 (gene 6822); experiment: LTEA_HepaRG_SULT2A1: Life Technologies and Expression Analysis (LTEA) Assay for sulfotransferase 2A1 (SULT2A1) using HepaRG (AID 2283531)
In short: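 HepaRG, 48 h chemical exposure, 8-pt half-log curve from 100 uM in 0.5% DMSO, duplicates. Readout: TaqMan qRT-PCR of SULT2A1 mRNA, housekeeping-normalized. Bidirectional fit vs DMSO baseline.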

[4] = read-out: Transforming Growth Factor (TGFA), TGFA (gene 7039); experiment: LTEA_HepaRG_TGFA: Life Technologies and Expression Analysis (LTEA) Assay for Transforming Growth Factor (TGFA) using HepaRG (AID 2283532)
In short: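 Differentiated human HepaRG cells, plated 48 h then switched to serum-free induction medium, were exposed in duplicate for 48 h to 8-point half-log series from 100 uM in 0.5% DMSO. TGFA mRNA measured by qRT-PCR, normalized to ACTB/GAPDH/POLR2A, bidirectional fit versus DMSO.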

[5] = read-out: Transforming Growth Factor (TGFB1), TGFB1 (gene 7040); experiment: LTEA_HepaRG_TGFB1: Life Technologies and Expression Analysis (LTEA) Assay for Transforming Growth Factor (TGFB1) Transporter using HepaRG (AID 2283533)
In short: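 qRT-PCR readout of TGFB1 transcript in HepaRG lysates, normalized to three housekeeping genes; gain or loss of signal fitted relative to 0.5% DMSO vehicle. Exposure: 48 h, 8-point curve from 100 uM, duplicate wells.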

TIMP1, TIMP1 (gene 7076) = experiment: LTEA_HepaRG_TIMP1: Life Technologies and Expression Analysis (LTEA) Assay for TIMP1 using HepaRG (AID 2283534)
In short: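 HepaRG, 48 h exposure, 8-pt half-log series from 100 uM in 0.5% DMSO, duplicates; TIMP1 transcript by Fluidigm qRT-PCR, housekeeping-normalized; bidirectional curve fit vs DMSO baseline.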

[6] = read-out: Tumor necrosis factor receptor 1 (TNFRSF1A), TNFRSF1A (gene 7132); experiment: LTEA_HepaRG_TNFRSF1A: Life Technologies and Expression Analysis (LTEA) Assay for Tumor necrosis factor receptor 1 (TNFRSF1A) using HepaRG (AID 2283535)
In short: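 HepaRG, 48 h plating then 48 h chemical exposure, serum-free induction media; 8-pt CRC from 100 uM, half-log, 0.5% DMSO vehicle, duplicates. Readout: TaqMan qRT-PCR (Fluidigm), housekeeping-gene normalized; bidirectional fit vs DMSO.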

[7] = read-out: Thyroid Hormone Responsive (THRSP), THRSP (gene 7069); experiment: LTEA_HepaRG_THRSP: Life Technologies and Expression Analysis (LTEA) Assay for Thyroid Hormone Responsive (THRSP) using HepaRG (AID 2283536)
In short: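 Differentiated human HepaRG cells were exposed in duplicate for 48 h in serum-free induction medium to eight concentrations (top 100 uM, half-log steps, 0.5% DMSO). Expression was quantified by TaqMan qRT-PCR, normalized to ACTB, GAPDH and POLR2A, with bidirectional fitting against DMSO.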

[8] = read-out: Cellular tumor antigen p53 (Homo sapiens) (UniProt P04637); experiment: LTEA_HepaRG_TP53: Life Technologies and Expression Analysis (LTEA) Assay for Tumor Protein P53 (TP53) using HepaRG (AID 2283537)
In short: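 HepaRG, 48 h exposure, top 100 uM, half-log 8-point, 0.5% DMSO vehicle, duplicates. Read: TP53 mRNA by TaqMan qRT-PCR, normalised to ACTB/GAPDH/POLR2A; bidirectional fit vs DMSO.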

[9] = read-out: solute carrier (SLCO1B1), SLCO1B1 (gene 10599); experiment: LTEA_HepaRG_SLCO1B1: Life Technologies and Expression Analysis (LTEA) Assay for solute carrier (SLCO1B1) using HepaRG (AID 2283530)
In short: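 SLCO1B1 transcript read by qRT-PCR (Fluidigm arrays), normalized to three housekeeping genes, after 48 h chemical exposure of HepaRG cells; bidirectional concentration-response fitting versus 0.5% DMSO baseline. Eight-point half-log series, maximum 100 uM.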

Measured: AC50

Sequence of Cellular tumor antigen p53 (Homo sapiens) (P04637 whole entry, looked up): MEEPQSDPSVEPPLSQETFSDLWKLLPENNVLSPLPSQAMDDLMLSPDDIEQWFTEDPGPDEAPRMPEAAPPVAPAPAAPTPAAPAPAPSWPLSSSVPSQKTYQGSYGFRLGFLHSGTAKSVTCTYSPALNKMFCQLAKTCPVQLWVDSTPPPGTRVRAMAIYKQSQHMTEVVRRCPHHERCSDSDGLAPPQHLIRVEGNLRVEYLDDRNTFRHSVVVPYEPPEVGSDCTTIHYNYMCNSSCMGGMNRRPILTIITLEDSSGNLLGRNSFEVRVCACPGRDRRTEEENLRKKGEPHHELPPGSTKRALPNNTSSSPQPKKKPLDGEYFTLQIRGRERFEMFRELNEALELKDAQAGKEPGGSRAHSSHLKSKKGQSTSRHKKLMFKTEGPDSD
Sequence of Signal transducer and activator of transcription 3 (Homo sapiens) (P40763 whole entry, looked up): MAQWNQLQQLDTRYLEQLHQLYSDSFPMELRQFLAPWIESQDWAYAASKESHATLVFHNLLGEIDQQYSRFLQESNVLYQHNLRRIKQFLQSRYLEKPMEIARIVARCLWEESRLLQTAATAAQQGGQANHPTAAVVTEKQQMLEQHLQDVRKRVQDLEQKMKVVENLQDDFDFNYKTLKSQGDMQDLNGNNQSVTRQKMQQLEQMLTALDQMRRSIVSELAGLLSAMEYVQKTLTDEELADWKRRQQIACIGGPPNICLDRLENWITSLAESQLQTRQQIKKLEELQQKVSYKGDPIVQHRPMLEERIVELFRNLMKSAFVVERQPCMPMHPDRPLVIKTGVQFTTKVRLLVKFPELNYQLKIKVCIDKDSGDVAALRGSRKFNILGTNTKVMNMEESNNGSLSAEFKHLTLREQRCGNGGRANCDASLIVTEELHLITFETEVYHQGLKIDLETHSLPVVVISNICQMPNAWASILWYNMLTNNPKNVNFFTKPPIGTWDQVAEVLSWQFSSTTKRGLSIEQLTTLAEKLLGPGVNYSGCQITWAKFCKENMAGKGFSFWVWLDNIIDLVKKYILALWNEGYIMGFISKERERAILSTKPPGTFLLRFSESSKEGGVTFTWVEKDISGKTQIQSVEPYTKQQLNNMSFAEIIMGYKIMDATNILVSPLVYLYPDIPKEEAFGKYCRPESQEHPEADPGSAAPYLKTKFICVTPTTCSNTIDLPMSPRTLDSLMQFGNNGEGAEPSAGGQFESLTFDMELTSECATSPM

CCc1c(C(=O)NN2CCCCC2)nn(-c2ccc(Cl)cc2Cl)c1-c1ccc(Br)cc1
inactive: [1] | [2] | [6] | [7]
active: [3] 37.4 µM | [4] 55.3 µM | [5] 13.2 µM | TIMP1, TIMP1 (gene 7076) 86.5 µM | [8] 29.8 µM

CCCCCCCCCCCCCCCCCC(=O)O
not listed: [9]
inactive: all other assays above

Cc1oc(-c2ccccc2)nc1CCOc1cccc2c1ccn2CCC(=O)O
active: [9] 82.4 µM | [3] 90.5 µM | [5] 16.9 µM | [7] 79.1 µM | [8] 80.1 µM
inactive: [1] | [2] | TIMP1, TIMP1 (gene 7076) | [6]

CCNc1cccc(C)c1
not listed: [4]
inactive: all other assays above

Cc1ccc(C)c(C)c1
not listed: [4]
inactive: all other assays above

Cc1cccc(Nc2cc(Cl)nc(SCC(=O)O)n2)c1C
not listed: [4]
inactive: all other assays above

Cc1cccc(C)c1O
not listed: [4]
inactive: all other assays above

CC1(C)NC(=O)NC1=O
not listed: [9]
inactive: all other assays above

Nc1ccc(S(=O)(=O)c2ccc(N)cc2)cc1
active: [2] 0.767 µM
not listed: [4]
inactive: all other assays above

C[C@]12C=CC(=O)C=C1CC[C@@H]1[C@@H]2C(=O)C[C@@]2(C)[C@H]1CC[C@]2(O)C(=O)CO
not listed: [4]
inactive: all other assays above

Oc1ccc2c(c1)OC[C@@H](N1CCC(O)(c3ccc(F)cc3)CC1)[C@H]2O
not listed: [9]
inactive: all other assays above
